According to PubChem BioAssay AID1778 (Sanford-Burnham Center for Chemical Genomics, 2009):
Out of some 290,000 compounds screened, about 260 (0.09%) were called active. Rule as the data show it: active = inhibition above about 50%; inactive = the rest. The full list was thinned out, with actives kept by preference. Results with a measured potency or affinity are listed apart.

Each compound was assayed against Kappa-type opioid receptor (Homo sapiens) (UniProt P41145) (assay: KOR antagonists, beta-arrestin recruitment, cell-based, luminescence, uHTS (AID 1778)). Details: antagonist mode, active compounds read high; at 10 µM unless noted.
Sequence of Kappa-type opioid receptor (Homo sapiens) (P41145 whole entry, looked up): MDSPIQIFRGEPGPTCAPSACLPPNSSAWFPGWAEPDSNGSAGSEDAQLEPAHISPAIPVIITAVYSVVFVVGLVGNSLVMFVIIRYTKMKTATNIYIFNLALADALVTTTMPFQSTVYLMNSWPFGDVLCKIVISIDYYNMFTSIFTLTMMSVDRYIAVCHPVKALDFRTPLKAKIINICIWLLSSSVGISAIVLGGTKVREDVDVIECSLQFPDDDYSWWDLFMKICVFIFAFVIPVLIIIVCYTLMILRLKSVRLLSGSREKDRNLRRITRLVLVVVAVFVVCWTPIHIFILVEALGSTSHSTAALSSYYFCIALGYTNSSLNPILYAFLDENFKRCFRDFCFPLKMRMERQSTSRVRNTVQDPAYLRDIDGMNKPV

inhibition, active:
Cc1ccc(Cc2cnc(N3C(=N)SC(C)C3=O)s2)cc1 (configuration not stated) 88.5%, Cc1csc(NC(=S)Nc2cccc(Cl)c2)n1 57.9%, Cc1ccc(S(=O)(=O)Nc2cccc3ncccc23)s1 107%, N=C1S/C(=C\c2ccco2)C(=O)N1c1nccs1 71%, C/C(=N\NC(=O)c1cc(-c2cccs2)nc2ccccc12)c1ccccn1 75.1%, Cc1ccc2cccc(NS(=O)(=O)c3ccccc3)c2n1 83.9%

inhibition, inactive:
COc1ccc(OCCSc2nnc(C)n2-c2ccccc2)cc1 -14.2%, C=CCOC(=O)C(=O)/C=C/c1ccc2c(c1)Cc1ccccc1-2 -23.3%, CCN1CCN(CC(=O)N2N=C(c3cccs3)CC2c2ccc(F)cc2)C(=O)C1=O (configuration not stated) 0.6%, NS(=O)(=O)c1ccc(CCNC(=O)CSc2nc3ccsc3c(=O)n2CCCCC(=O)O)cc1 3%, CCOC(=O)C1=C(CSc2nc(-c3ccncc3)ccc2C#N)OC(N)=C(C#N)C1c1ccc(OC)cc1 (configuration not stated) -4.9%, CCc1nnc(NC(=O)c2c(OC)cccc2OC)s1 -5.6%, O=C(CN(C(=O)CCC(=O)Nc1nccs1)c1ccc2c(c1)OCO2)NCc1ccc(F)cc1 -0.7%, CCOc1ccc(CNc2ccc3c(c2)nc(C)n3C)cc1 7.3%, O=C(NCc1ccco1)C(c1cccs1)N(Cc1ccccc1)C(=O)Cn1nnc2ccccc21 (configuration not stated) 9.5%, O=C(Nc1cccnc1)c1ccccc1Cl 21.5% [at 20 µM], NNC(=S)Nc1cccc(Cl)c1 18.7%, Cc1cc(NCc2ccccn2)n2c(nc3ccccc32)c1C#N 18.9% [at 20 µM], O=[N+]([O-])c1ccc(Nc2ccccc2O)c2nonc12 10.2% [at 20 µM], Cc1[nH][nH]c(=O)c1C(c1c(C)[nH][nH]c1=O)c1cn(Cc2ccccc2Cl)c2ccccc12 -4%, O=C1c2cccc3cccc(c23)C(=O)N1/N=C/c1ccc(O)cc1O -17.5%, O=C(NNC(=O)C1CC=CCC1C(=O)O)c1cccs1 (configuration not stated) 30.6%, CN1/C(=C\C=O)C(C)(C)c2ccccc21 -23.9%, Cc1ccc(NC(=O)Cn2cc(S(=O)(=O)c3ccc(F)cc3)c(=O)c3cc(F)ccc32)cc1 -36.8%, Cc1nn(C)cc1CNC(=O)C1(C)CC1(Cl)Cl (configuration not stated) 11.1%, Oc1ccc2ccccc2c1N=Nc1ccccc1F 37.6%, CCOc1ccc2noc3c2c1C(=O)c1ccccc1-3 7.4%, Oc1c(Cl)cc(CN2CCCCC2)c2cccnc12 -1.6%, CC1(C)CC(=O)c2cc(OCC(=O)NCCN3CCOCC3)ccc2O1 -16.7%, N=C1SCC(=O)N1c1nc(-c2ccccc2)cs1 23.4%, CCN1CCN(CCC(=O)Nc2ccc(C)cc2)CC1 -48.9% [at 20 µM], O=C(C1CC1)N1N=C(c2ccc(F)cc2)CC1(O)C(F)(F)F (configuration not stated) 26.6% [at 20 µM], O=C(Nc1ccccc1Oc1ccsc1C(=O)O)c1ccccc1 11%, O=C(Nc1nccs1)c1sc2ccccc2c1Cl -49.2%, COc1cc(/C=C2\SC(=S)N(NC(=O)c3ccncc3)C2=O)ccc1O 49.4%, CCCN(CCC)S(=O)(=O)c1ccc(C(=O)Nc2nnc(-c3cc(OC)cc(OC)c3)o2)cc1 -91.7%, CC(C)C(=O)OCC(=O)NCc1ccccc1Cl -7.3%, CC(C)(C)NC(=O)c1cc(NC(=O)c2cccs2)cc(NC(=O)c2cccs2)c1 -34.4%, Cc1csc(NC(=O)CCCc2cccs2)n1 1.1%, CC1CCN(CC(=O)Nc2ccccc2Sc2ccccc2)CC1 -8%, Cc1ccc2nc(-c3ccccn3)[nH]c2c1 -33.9% [at 20 µM], O=Cc1s/c(=N\S(=O)(=O)c2ccccc2)n(CCCCl)c1Cl -16.2%, COc1cc(OC)c(OC)cc1/C=N/NC(=S)NCC1CCCO1 (configuration not stated) 1.1%, O=C(Nc1cccc2c1CCCC2)c1cc([N+](=O)[O-])cc([N+](=O)[O-])c1 -11.2%, CC(Oc1ccc(Br)cc1)C(=O)NCc1ccccn1 (configuration not stated) -23.9% [at 20 µM], CCn1c(SCC(=O)NC2CCCCC2)nnc1-c1ccco1 -10.6%, CCOC(=O)Nc1sc2nc(C)cc(C)c2c1-n1cccc1 -25.7%, COc1ccc(OC)c(NC(=O)Nc2ccc3c(c2)OCO3)c1 -10.5%, CCOc1ccc(/C=C2/SC(=S)N(C(C(=O)O)c3ccccc3)C2=O)cc1OCC (configuration not stated) -34.9%, Cc1[nH]n(-c2ccccc2)c(=O)c1/C=N/N1C(=O)c2ccc3c4c(ccc(c24)C1=O)CC3 -2.7%, O=C(NCc1ccc(Cl)cc1)c1cc(=O)[nH]c2ccccc12 -54.2%, Cc1cc(C)cc(NC(=O)CSc2nnc(-c3cc(C)[nH]n3)n2N)c1 -17.6%, N=C1SCC(=O)N1c1ccccc1Cl 16.3%, O=C1COc2ccc(-c3csc(=Nc4ccc(OC(F)F)cc4)n3CC3CCCO3)cc2N1 (configuration not stated) 14.3%, C[C@@H]1CCC[C@]2(O[C@H](CCO)C[C@H](O)[C@H]2O)O1 47.9%, CC(=O)O[C@@H]1[C@H]2[C@@H](C[C@@H](C)[C@@H]3C=CC(=O)[C@@]13C)OC(=O)[C@@H]2C 23.9%, CCOc1ccc(CCNS(=O)(=O)c2cnc[nH]2)cc1OCC -14.7%, CCCC(=O)OCCNc1cc(SCCC(=O)OC)c2nonc2c1[N+](=O)[O-] -12.2%, Cc1ccc(C)c(S(=O)(=O)N2CCC3(CC2)OCCO3)c1 11.1%, CCCN(CCC)CC(O)Cn1cc(/C=C/C(=O)c2ccccc2)c2ccccc21 (configuration not stated) 19%, CCC(=O)Nc1ccc(C(=O)n2ccc(C)n2)cc1 5.2%, O=C(Cn1c(=O)c2cccn2c2cccnc21)NCCCN1CCN(c2ccc(F)cc2)CC1 -19.4%, CN(CC(=O)Nc1ccc(F)c(F)c1F)C(=O)c1ccc(=O)[nH]c1 31.4%, COc1ccc(N(CC(=O)Nc2ccc(S(=O)(=O)N3CCOCC3)cc2)S(=O)(=O)c2ccc(F)cc2)cc1 28.3%, COc1ccc(-c2nn(CCC(=O)O)cc2/C=C/C(=O)O)cc1[N+](=O)[O-] 2.1%, COc1ccc(NC(=O)/C(Cl)=C(/Cl)S(=O)(=O)Cc2ccccc2)cn1 58.9%, CN(C)S(=O)(=O)c1ccc(C(=O)Nc2nnc(-c3cccs3)o2)cc1 -13%, CC(=O)NC(=S)Nc1cccc([N+](=O)[O-])c1 30.8%, CSc1sc2ccccc2[n+]1CCCS(=O)(=O)[O-] 21.2%, CCCSc1cc(NCCOC(=O)CCC)c([N+](=O)[O-])c2nonc12 -2.8%, COc1cc2c(cc1OC)C1(CCCC1)CNC2c1ccc([N+](=O)[O-])cc1 (configuration not stated) -8.4%, COc1cccc(NC(=O)CSc2ccc3nnc(-c4ccccn4)n3n2)c1 3%, CC(CCc1ccc(O)cc1)NCCC(c1ccccc1)c1ccccc1 (configuration not stated) 42.6%, COc1cccc(N=Nc2ccc3ccccc3c2O)c1 1.7% [at 20 µM], O=[N+]([O-])c1ccc2nc(-c3ccccc3)cc(-c3ccccc3)c2c1 14.3%, O=C(Oc1cccc2cccnc12)c1cccc([N+](=O)[O-])c1 -16.3% [at 20 µM], C/C(=N\Nc1ccc(Cl)cc1)c1ccccn1 1.2%, COc1ccc(CNC(=O)c2ccc(CN3CCOCC3)cc2)cc1 -18.5%, CC(CN1CCN(C)CC1)OC(=O)c1ccccc1 (configuration not stated) -12.4%, Cc1nc2cncc(Br)c2n1C -11.9%, O=C(Nc1nccs1)c1cc(Cl)ccc1[N+](=O)[O-] 8.6%, CCCn1c2ccccc2c2cnn(CC(=O)NCCN(C)C)c(=O)c21 -19%, COc1ccc(CNC(=O)Nc2cccc3ccccc23)cc1 7.6%, CCN1CCN(C(=S)c2ccc(Cl)cc2)CC1 12.5%, CN(C)S(=O)(=O)c1cccc(NC(=O)c2cc(=O)[nH]c3ccccc23)c1 -14.8% [at 20 µM], CC1CN(C(=S)SCC(=O)c2ccc(Cl)cc2)CC(C)O1 (configuration not stated) 21.8%, CC(C)CNS(=O)(=O)c1ccc(CCC(=O)N2CCC(C(N)=O)CC2)cc1 -7.7%, NS(=O)(=O)c1ccc(CCNC(=O)CSc2nc3ccsc3c(=O)n2CC2CCC(C(=O)O)CC2)cc1 (configuration not stated) -14.6%, N=C1SC(c2ccccc2)C(=O)N1c1ncc(Cc2ccccc2Cl)s1 (configuration not stated) 26.7%, CC(=O)/C(=N\Nc1ccccc1Cl)Sc1cccc2cccnc12 -17.2%, CC(=O)Nc1cccc(NC(=O)COc2nncc3ccccc23)c1 13.2%, O=C(CCN1C(=O)[C@@H]2Cc3ccccc3CN2C1=O)N[C@H](Cc1ccccc1)C(=O)O -10% [at 20 µM]
